The campaign covered roughly 420,000 compounds. About 64,000 (15%) were called active. Inconclusive results (about 27%) are left out. Not all results are given here. Unmarked numbers belong to inactive results. Calls come from the whole dose curve; as a rule, active = well fitted inhibition curve with a large enough effect; inconclusive = small, poorly fitted or top-dose-only effect; inactive = flat fitted curve, though single readings scatter.
Assay: qHTS for Inhibitors of human tyrosyl-DNA phosphodiesterase 1 (TDP1): qHTS in cells in absence of CPT; note: nearly all actives have a fitted effect of over 55% in size
Details: DT40 Tdp1-/- hTDP1 cells, no CPT, ATP luminescence, 48 h; activity change, negative = growth inhibition: at 46.2 µM (top of the series)
How it was run: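 A cellular qHTS used chicken DT40 cells lacking endogenous Tdp1 but carrying stably transfected human TDP1. Compounds were applied without camptothecin, and cell growth kinetics were judged by ATP-dependent luminescence after ≥48 hr.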
% is set by controls: 0 for no effect and ±100 for the full control effect; potency is the fitted concentration of half-maximal effect.

Row | Compound | activity change, negative = growth inhibition [%] | Potency
1 | O=C(O)c1ccc(F)c(S(=O)(=O)Nc2ccccc2)c1 | -25.1 | 
2 | COC(C[C@@H](O)[C@H](C)[C@H](O)COCc1ccccc1)OC | -1.03 | 
3 | COc1ccc(-c2nc(CN3CCN(c4ncccn4)CC3)c(C)o2)cc1C |  | 20.6 µM (active)
4 | COc1cccc(CNC(C)C(=O)Nc2ccc(S(=O)(=O)N3CCCC3)cc2)c1 (centres undefined) | -11.5 | 
5 | COc1ccc(NC(=O)CN(C)S(=O)(=O)c2ccccc2)cc1OC | -13.2 | 
6 | CCOc1ccc(NC(=O)CN(C)CC(=O)NC(C)c2ccccc2)cc1OCC (centres undefined) | -27.8 | 
7 | Cc1ccc(Nc2nc(Cl)c(C=O)s2)cc1 |  | 23.1 µM (active)
8 | COc1ccc(Cc2nnc(SCC(=O)c3cccc([N+](=O)[O-])c3)n2C)cc1 | -20.5 | 
9 | Cc1ccc(C(=O)NCC(=O)O)cc1S(=O)(=O)N1CCCCC1 | -8.3 | 
10 | O=C(COC(=O)C1CC2C=CC1C2)Nc1ccccc1 (centres undefined) | -6.05 | 
11 | Cc1c(C=O)c2ccccc2n1CC(=O)O |  | inactive
12 | CC(OC(=O)CN1C(=O)C2CCCCC2C1=O)C(=O)Nc1ncc(Cl)cc1Cl (centres undefined) | -9.52 | 
13 | Cc1c(NC(=O)C(=O)N/N=C/c2cccs2)c(=O)n(-c2ccccc2)n1C | -8.59 | 
14 | COC(=O)C(=Nc1ccccc1)/C(C(=O)C(=O)N(C)c1ccccc1)=C(\O)c1ccc(Cl)cc1 | -0.772 | 
15 | Cc1cc(C)c(-c2c(O)c3ccccc3n(C)c2=O)c(C)c1 | -15.9 | 
16 | CN(C(=O)c1cccc(NC(=O)Cc2cccc(NC(=O)C3CCCN(C(=O)C4CC4)C3)c2)c1)C1CCC1 (centres undefined) | -29.4 | 
17 | O=C(NCc1ccncc1)NC12CC3CC(CC(C3)C1)C2 | -16.2 | 
18 | COC(=O)C(C(=O)Nc1cccc(Cl)c1C)C1CCCC1 (centres undefined) | -25.4 | 
19 | Cc1cc(=O)oc(C)c1C(=O)NCCN(C)Cc1ccccc1 | 0.281 | 
20 | CCOC(=O)c1c(NC(=O)c2cccs2)sc(C)c1C | -3.76 | 
21 | COC(=O)C(C)Oc1ccc2c(-c3cccc([N+](=O)[O-])c3)cc(=O)oc2c1 (centres undefined) | -6.62 | 
22 | COc1ccc(CC(=O)NCc2nnc(SCC(=O)Nc3nccs3)n2C)cc1 | 14.7 | 
23 | CC(=O)N1CCN(CCN=CC2=C(O)CC(C)(C)CC2=O)CC1 | -2.47 | 
24 | CCOc1ccccc1CN1CCN(C2CCC2)CC1CCO (centres undefined) | 2.32 | 
25 | Cc1cccc2c3c(ccc12)C1=C(C(=O)C3=O)C(C)CO1 (centres undefined) | -94.9 | 
26 | O=S(=O)(Cc1cc(Cl)nc(-c2cccnc2)n1)c1ccccc1 | -24.3 | 

Row | Compound | activity change, negative = growth inhibition [%] | Potency
27 | COc1ccc(NC(=O)c2cccc(Cl)c2)c[n+]1[O-] | -0.558 | 
28 | CNC(=S)N/N=C/c1ccc(N2CCOCC2)s1 |  | 3.26 µM (active)
29 | CCn1c(=S)[nH]c2cc(S(=O)(=O)N3CCOCC3)ccc21 | -10.9 | 
30 | CC(=O)c1sc(N/N=C\c2ccc(C)cc2)nc1C | -6.34 | 
31 | CCCN(C(=O)Cn1cc(S(=O)(=O)N2CCN(c3ccccc3F)CC2)c2ccccc2c1=O)c1cccc(C)c1 |  | 18.4 µM (active)
32 | COc1cn(CC(=O)Nc2cccc(C)c2C)c(CN2CCCCC2)cc1=O | -0.619 | 
33 | O=C(O)c1cc(S(=O)(=O)N(Cc2ccccc2)c2ccccc2)ccc1Cl | -0.896 | 
34 | COc1ccc(CNC(=O)COc2ccccc2C(=O)c2cnn(-c3ccccc3)c2)cc1OC |  | 14.6 µM (active)
35 | Cc1cc(N2C(=O)C(=O)/C(=C(/O)c3ccccc3)C2c2cccc(Br)c2)no1 (centres undefined) | -12.7 | 
36 | COc1ccc(-c2cc(C(=O)N(C)Cc3ccccc3)c3ccccc3n2)cc1 |  | 14.6 µM (active)
37 | CCC(=O)N(C)C(c1ccccc1Cl)c1nnnn1-c1c(C)cccc1C (centres undefined) |  | 18.4 µM (active)
38 | CN1C(=O)c2ccccc2Sc2ccc(NC(=O)Cc3ccc(Cl)cc3)cc21 |  | 16.4 µM (active)
39 | O=C(Nc1cccnc1)c1noc2c1CCCCC2 | -19.8 | 
40 | Cn1c(=O)c2c(ncn2CC(=O)N/N=C/c2cn[nH]c2-c2ccc(F)cc2)n(C)c1=O | -15.2 | 
41 | CCCCCOc1ccc(/C=C/C(=O)NCCc2nc3ccccc3[nH]2)cc1OC |  | 9.2 µM (active)
42 | CCOC(=O)c1c(N)n(-c2cccc(C)c2C)c2nc3ccccc3nc12 | 4.77 | 
43 | CC(=O)Nc1ccc(CC#N)cc1 | 10.2 | 
44 | COc1ccc(/C(C)=N\NC(=O)c2ccc(-c3ccccc3)cc2)c(F)c1 | -7.22 | 
45 | Cc1cc(C)cc(OCc2nnc(SCC(=O)OC3CCCCC3)o2)c1 | -0.322 | 
46 | COc1ccc(Br)cc1C(=O)Nc1cccc(C)c1C | -22.7 | 
47 | C/C(=N/NS(=O)(=O)c1ccccc1)c1ccc(NC(=O)C(F)(F)F)cc1 | 17.1 | 
48 | COCc1c(C(=O)N/N=C(\C)c2ccncc2)nnn1-c1nonc1N | 4.24 | 
49 | CC1CCC2CCCCC2N1C(=O)c1cc([N+](=O)[O-])cc([N+](=O)[O-])c1 (centres undefined) |  | 18.4 µM (active)
50 | Cn1c(=O)n(C)c2cc(/C=N/NC(=O)c3cccc(Br)c3)ccc21 | -24.1 | 
51 | COc1ccc(CCNC(=O)CCNS(=O)(=O)c2cc(Br)cnc2N)cc1OC | -3.66 | 
52 | Cc1ccc(NC(=O)NC(=O)CSc2nnc(-c3ccc(OC(F)F)cc3)n2N)c(C)c1 | 11.1 | 

Row | Compound | activity change, negative = growth inhibition [%] | Potency
53 | C=C[C@](C)(O)CCC1C(=C)CCC2[C@@](C)(CO)CCC[C@@]12C (some centres undefined) |  | 18.4 µM (active)
54 | Fc1ccc2[nH]c3c(N4CCN(Cc5ccc6c(c5)OCO6)CC4)ncnc3c2c1 |  | 2.31 µM (active)
55 | c1ccc(C(=NNc2nc3ccccc3s2)c2ccccn2)cc1 |  | 0.13 µM (active)
56 | CCCN(CCc1ccccc1)C1CCc2c(O)cccc2C1 (centres undefined) |  | 11.6 µM (active)
57 | COc1ccc(N(C(=O)CNC(=O)c2ccco2)C(C(=O)NCC2CCCO2)c2ccccc2)cc1Cl (centres undefined) | -3.54 | 
58 | C#CCOCCOCCOCCNc1nc(N2CCN(C(=O)C([C@@H](C)O)n3cc([C@@H](N)CCCCN)nn3)CC2)nc(N2CCN(C(=O)[C@H](CCCCN)n3cc(CN)nn3)CC2)n1 (some centres undefined) | -15 | 
59 | CCOC(=O)CSc1nnc(NC(=O)c2cccc(S(=O)(=O)N3CCCCC3)c2)s1 | -1.98 | 
60 | O=C(C1CCCO1)N(c1ccc(F)cc1)C1C=CS(=O)(=O)C1 (centres undefined) | -14.6 | 
61 | Cc1ccc(C(=O)NNC2=Nc3cc([N+](=O)[O-])ccc3OC2)cc1 |  | inactive
62 | CCN(CC)S(=O)(=O)c1ccc(-c2cn3ccc(C)cc3n2)cc1 | -23.4 | 
63 | CN(c1ccccc1)S(=O)(=O)c1ccc(Cl)c(C(=O)OCC(=O)NCc2ccco2)c1 | 0.341 | 
64 | O=C(CNc1ccccc1N1CCCC1=O)Nc1cc(Cl)ccc1-n1cncn1 | -5.65 | 
65 | O=C(N/N=C/c1ccc(Br)o1)c1cncc(Br)c1 | 14.6 | 
66 | CCn1c(SCC(=O)NCC2CCCO2)nc2ccccc21 (centres undefined) | 1.62 | 
67 | CCC(=O)N1c2ccccc2NC2=C(C(=O)CCC2)C1c1ccco1 (centres undefined) | -2.89 | 
68 | CCCNS(=O)(=O)c1ccc(CCC(=O)NCc2cccnc2)cc1 | -2.63 | 
69 | N#C/C(=C\c1cccc(F)c1)c1nc(-c2cc3c(ccc4ccccc43)oc2=O)cs1 | -10 | 
70 | O=C1NC2(CCCCC2)N=C1c1ccccc1 | 0.724 | 
71 | COc1ccc(-c2noc(CNC(=O)C(C)Oc3ccccc3)n2)cc1 (centres undefined) | -7.43 | 
72 | COC(=O)CCSc1nccn1Cc1ccccc1 | 3.41 | 
73 | CCc1ccccc1NC(=O)CN(C)C(=O)c1cc(C2CC2)nn1-c1ccccc1 | -15.7 | 
74 | CN1CCN(S(=O)(=O)c2ccc(NC(=O)C3CCCO3)cc2)CC1 (centres undefined) | -6.78 | 
75 | CCCNC(=O)c1cc(C2CCCCN2S(=O)(=O)c2cn(C)cn2)on1 (centres undefined) | -8.48 | 
76 | Cc1ccc(CNC(=O)C2(C(F)(F)F)C/C(=C\Cc3ccccc3)CCCO2)o1 (centres undefined) |  | 11.6 µM (active)
77 | COc1ccc(CN2CCNC(=O)C2CC(=O)NCc2cn[nH]c2-c2ccccc2)c(F)c1 (centres undefined) | -16.8 | 
78 | C=CC1C(OC2OC(CO)C(O)C(O)C2O)OC=C(C(=O)OC)C1CC1CC(=O)CC(CC(=O)CCc2ccc(O)cc2)O1 (centres undefined) | -16.7 | 

Row | Compound | activity change, negative = growth inhibition [%] | Potency
79 | Cc1nc(C)c(C(=O)Nc2ccc(C)c(F)c2)o1 | -0.916 | 
80 | COc1ccc(S(=O)(=O)NC(C)C(=O)NCc2ccncc2)cc1Cl (centres undefined) | -28.8 | 
81 | COC(=O)c1c(NC(=O)c2cc(=O)c3c(C)cc(C)cc3o2)sc2c1CCCC2 | 2.53 | 
82 | O=C1c2ccccc2C(=O)N1c1cccc2ccccc12 | -3.87 | 
83 | CC(=O)Nc1ccc(S(=O)(=O)Oc2ccc(/C=N/N=C3/NC(=O)C(CC(=O)O)S3)cc2)cc1 (centres undefined) | -11.2 | 
84 | O=C(NCCN1CCOCC1)c1cc(-c2cccs2)nc2ccccc12 | -17.6 | 
85 | Cc1ccccc1CNC(=O)CCCn1nc(C)c2sc3ccccc3c2c1=O |  | 20.6 µM (active)
86 | CC1CCN(CCC(=O)Nc2ccccc2)CC1 | -1.21 | 
87 | Cc1ccc(C(=O)O)cc1NC(=O)c1ccc(Cn2nc(C)c(Cl)c2C)o1 | 1.5 | 
88 | OCCC1CN(Cc2cnc(-c3ccccc3)s2)CCN1CCc1ccccc1 (centres undefined) |  | 8.2 µM (active)
89 | Cc1ccc(C(=O)N/C(=C/c2cccs2)C(=O)NCC2CCCO2)cc1 (centres undefined) | -6.29 | 
90 | Cc1ccc2c(c1)N(CC(=O)NCC1CCCO1)C(=O)CO2 (centres undefined) | 2.23 | 
91 | O=C(COc1ccccc1)Nc1ccc(C(=O)N2CCCC2)cc1 | 22.5 | 
92 | CCC(C(=O)Nc1ccc2c(c1)OCCO2)c1ccccc1 (centres undefined) | -21 | 
93 | CCOC(=O)C1CCN(C(=O)CSc2cc(=O)n(C)c3ccccc23)CC1 | -17.7 | 
94 | CC(=O)Nc1ccc(NC(=O)COc2ccccc2C(=O)Nc2cccc(Cl)c2Cl)cc1 | -19.4 | 
95 | O=C(NCc1cccnc1)c1cnc2ccccc2n1 | -20.8 | 
96 | C[N+]1(CC(=O)c2cccs2)CCOCC1 | -7.74 | 
97 | CCOc1ccccc1-c1nc(CN2CCC(C(=O)N3CCOCC3)CC2)c(C)o1 | 0.579 | 
98 | CC(=O)c1cccc(Nc2ccc3cc(S(=O)(=O)N4CCC(C)CC4)ccc3n2)c1 |  | 16.4 µM (active)
99 | Cc1ccc(C(=O)OCC(=O)Nc2ccc(Cl)cn2)cc1S(=O)(=O)N1CCOCC1 | -21.3 | 
100 | Cc1ccc(CC2CC(=O)N(c3nc(C)cc(C)n3)C2=O)cc1 (centres undefined) | -14.1 | 
101 | Cc1ccc(C)c(Cn2nnc3c(=O)[nH]c(C(=O)Nc4ccc(F)cc4)nc32)c1 |  | 16.4 µM (active)
102 | CS(=O)(=O)N1CCN(CC(=O)NC2CCCC2)CC1 | -27.4 | 
103 | Cc1cc2nc3n(c2cc1C)CC1CC(C(=O)NCCC(C)C)N(C)C31 (centres undefined) | -8.55 | 
104 | Cc1cc[n+](C2CCCCC2)cc1 |  | 15.8 µM (active)

From PubChem BioAssay AID686978 (National Center for Advancing Translational Sciences (NCATS), 2013)
